Laboratory results: PubChem BioAssay AID690 (Sanford-Burnham Center for Chemical Genomics, 2007)
Among all 96,000 compounds or so, about 80 (0.08%) were called active. No rule for the calls is given here. A selection follows. Measured potencies and affinities stand elsewhere.

Biological target: Alkaline phosphatase, placental type (Homo sapiens) (UniProt P05187)
Assay: inhibition of human placental alkaline phosphatase – biochemical, luminescence, HTS (AID 690)
Conditions: purified PLAP, luminescent substrate; at 20 µM; active compounds read high

Chain of Alkaline phosphatase, placental type (Homo sapiens) (P05187 whole entry, looked up): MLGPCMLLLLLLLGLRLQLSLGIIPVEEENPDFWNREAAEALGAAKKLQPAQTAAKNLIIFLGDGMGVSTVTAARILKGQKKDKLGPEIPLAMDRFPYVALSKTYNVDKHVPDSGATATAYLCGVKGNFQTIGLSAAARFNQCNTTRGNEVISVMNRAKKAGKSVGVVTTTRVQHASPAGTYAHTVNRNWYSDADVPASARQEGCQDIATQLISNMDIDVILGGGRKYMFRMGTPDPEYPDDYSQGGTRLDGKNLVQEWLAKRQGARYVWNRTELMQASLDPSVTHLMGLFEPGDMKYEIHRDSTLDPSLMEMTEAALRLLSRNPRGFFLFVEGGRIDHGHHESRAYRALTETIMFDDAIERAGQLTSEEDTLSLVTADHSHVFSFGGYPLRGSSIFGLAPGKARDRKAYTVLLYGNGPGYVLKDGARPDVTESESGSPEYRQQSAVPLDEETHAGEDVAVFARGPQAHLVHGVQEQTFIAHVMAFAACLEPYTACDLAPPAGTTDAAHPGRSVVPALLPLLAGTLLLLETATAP

inhibition, inactive:
CCOc1ccc(NC(N)=O)cc1OCC 13.6%, O=P(O)(O)c1ccccc1OCCCCCOc1ccccc1P(=O)(O)O 21.2%, O=P(O)(O)c1ccccc1OCCOCCOc1ccccc1P(=O)(O)O 17.4%, CSC1=C(C#N)C(c2ccccc2C)C(C#N)=C(N)N1 (stereo not drawn) 17.9%, O=C(NC(Cc1ccc(F)cc1)C(=O)O)c1ccccc1 (stereo not drawn) -2.2%, Cc1cc(C)n2nc(SCc3nnc(SCc4ccccc4)s3)nc2n1 -20.5%, COC(=O)c1cc(NC(=O)C2COc3ccccc3O2)ccc1Cl (stereo not drawn) 28.8%, Cc1c(NC(=O)C(C)OC(=O)CNC(=O)c2ccccc2)c(=O)n(-c2ccccc2)n1C (stereo not drawn) 5.2%, CC(C)(C)c1ccc(C(=O)CSc2nc3ccccc3c(=O)[nH]2)cc1 -9.7%, O=C(CSc1n[nH]c(-c2ccncc2)n1)c1ccccc1 7.6%, O=C(CSc1n[nH]c(-c2ccccc2)n1)c1ccccc1 -11.7%, Cc1ccc(C(=O)CSc2nc3ccccc3c(=O)[nH]2)cc1 -27.5%, COc1ccc(Cn2c(CCC(=O)Nc3ccc(CC#N)cc3)nc3cccnc32)cc1 11.1%, O=C(C[n+]1ccc(C(=O)N/N=C/c2ccc(OCc3ccccc3)cc2)cc1)c1ccccc1 41.8%, O=C(C[n+]1ccc(C(=O)N/N=C/c2ccc(O)cc2)cc1)c1ccccc1 23.2%, CC(=O)NC1C(=O)N=C(SCC(=O)NC(C)c2ccccc2)NC1=O (stereo not drawn) -18.8%, C=CCNS(=O)(=O)CC12CCC(CC1=O)C2(C)C (stereo not drawn) 4.8%, O=C(Nc1cc(N2CCOCC2)ncn1)c1ccccc1 1.3%, CCOC(=O)Cc1csc(NC(=O)NC2(C(F)(F)F)Oc3ccc(Cl)cc3O2)n1 (stereo not drawn) 30.3%, O=C(NC1(C(F)(F)F)Oc2ccccc2O1)N1CCCC1 -7.5%, O=C(Nc1cc(N2CCOCC2)ncn1)Nc1cccc2ccccc12 14.5%, CC(=O)OC(C)(C)C#CCN1CCCC1 24.5%, CC(=O)N1CCN(C(=S)c2ccc([N+](=O)[O-])cc2)CC1 12.8%, Cc1[nH]c2ccccc2c1/C=N/n1cnnc1 7.5%, Cc1[nH]c2ccccc2c1C(=O)/C=C/c1ccccc1 10.6%, Cc1nn(CC(O)Cn2cnc3c2c(=O)n(C)c(=O)n3C)c(C)c1Br (stereo not drawn) -1.6%, CCOc1cccc(-c2nc(C(N)=O)c3[nH]c(=O)n(-c4cccc(Cl)c4)c3n2)c1O -27.5%, COc1cccc(OCCNc2cc(N3CCCCC3)ccc2[N+](=O)[O-])c1 -2.3%, COc1ccc(OCCNc2cc(Cl)ccc2[N+](=O)[O-])cc1 4.1%, CCC(=O)NCCc1nc2cc(NC(=O)c3ccccc3OC)ccc2n1C -60.5%, CCOC(=O)c1c(C)n(CC(COC(C)=O)OC(C)=O)c2ccc(OC(C)=O)cc12 (stereo not drawn) -45.7%, CCCCN(CCCC)S(=O)(=O)c1ccc(C(=O)Nc2nnc(CSC)o2)cc1 -15.3%, c1ccc([C@H]2CC3C[C@@H](c4ccccc4)N2O3)cc1 -8.8%, O=C(NC1CCCCCC1)c1nc2ncccn2n1 2.9%, COc1cc(/C=N/N(C)c2ccccc2)cc(Cl)c1O 5.2%, CCOc1cc(/C=C2\CCC/C(=C\c3cc(Cl)c(O)c(OCC)c3)C2=O)cc(Cl)c1O 26.7%, N#CC(/C(=N/S(=O)(=O)c1cccs1)c1ccccc1)c1nc2ccccc2[nH]1 (stereo not drawn) -67.4%, O=C(Nc1ccc(Br)cc1)c1cnccn1 -8.2%, Cc1nc2c(cc(Oc3ccc(S(=O)(=O)N4CCOCC4)cn3)c3ccsc32)s1 -48.6%, CN(C)C(C(=O)NC1CCCCC1)c1ccc(Cl)cc1 (stereo not drawn) -18%, O=C(Nc1ccc2c(c1)OCCO2)C1c2ccccc2C(=O)N2CCc3ccccc3C12 (stereo not drawn) 14.8%, Clc1ccc(/C=C/c2nc3ccccc3[nH]2)cc1 4.3%, Clc1cccc(Cl)c1/C=C/c1nc2ccccc2[nH]1 14.1%, Clc1nc(-c2n[nH]nc2Cl)n[nH]1 14.3%, Nc1nnc(-c2cc3ccccc3oc2=O)s1 3.8%, CNc1nnc(-c2cc3cc(Cl)ccc3oc2=O)s1 -24.2%, CC1(C)Cc2c(sc3nc4n(c(=O)c23)CCC4)CO1 -3.1%, CC1(C)Cc2c(sc3nc4n(c(=N)c23)CCC4)CO1 -9.9%, CCCN1C(=O)NC2(O)C(=O)c3ccccc3C12O (stereo not drawn) 0.4%, C=CCOC(=O)C1=C(C)NC2(O)c3ccccc3C(=O)C12O (stereo not drawn) 10.9%, CCSc1nc2c(c(=O)n1CC)SC(C)C2 (stereo not drawn) -16%, Cn1c(=O)c2c(nc(NCCNC(=O)c3ccco3)n2Cc2ccc(Cl)cc2Cl)n(C)c1=O 6.4%, CN1/C(=C\C(=O)c2ccco2)C(C)(C)c2ccccc21 3.8%, CN1/C(=C/C=N/n2cnnc2)C(C)(C)c2ccccc21 16.4%, C=CCn1c(Cc2csc(N)n2)nnc1SCC(=O)Nc1ccccc1C(F)(F)F 21.5%, CC(=O)Oc1ccc2c(C)cc(=O)oc2c1 24.6%, CC(=O)c1cc2c(C)cc(=O)oc2cc1O 15.2%, CCOC(=O)C(C)n1cnc2c(cnn2-c2ccc(Cl)cc2)c1=O (stereo not drawn) 1.3%, CCc1nnc(NC(=O)c2ccc(S(=O)(=O)N3CCCCCC3)cc2)s1 -15.9%, COc1ccc(C(c2nnnn2C2CCCC2)N2CCC(C(N)=O)CC2)c(OC)c1 (stereo not drawn) -65.7%, Cc1cc([N+](=O)[O-])ccc1NCc1ccccc1 47.4%, COc1ccc(CNc2cc([N+](=O)[O-])ccc2OC)cc1 31.1%, Cc1cc(-c2nc3ncccc3o2)ccc1NC(=O)CC(C)C -19.3%, CSc1cccc(NC(=O)Nc2ccccc2)c1 2.1%, CSc1cccc(NC(=O)/C=C/c2ccc(Cl)cc2)c1 20.8%, CCS(=O)(=O)n1nc(-c2ccc(C)cc2)nc1N 13.8%, CCCN1C(=O)/C(=C/C=C2\N(CC)c3ccccc3C2(C)C)SC1=S 22.7%, CCN1C(=O)C(O)(CC(=O)/C=C/C=C/c2ccccc2)c2ccccc21 (stereo not drawn) -9.7%, Cn1c(=O)oc2cc(S(=O)(=O)N3CCC(C(=O)N4CCc5ccccc5C4)CC3)ccc21 12.8%, Cc1ccc(NC(=S)NCCC(c2ccccc2)c2ccccc2)c(C)c1 -44%, O=C1CC(SCCc2nc3ccccc3[nH]2)C(=O)N1c1ccc(Cl)cc1 (stereo not drawn) -15.3%, COc1ccc(C2=C(C=Nc3c(C)n(C)n(-c4ccccc4)c3=O)C(c3ccccc3C)c3ccccc3O2)cc1OC (stereo not drawn) -61%, Cc1ccc(NC(=O)CCn2cccc2)cc1C 5.5%, O=C(CSc1nc2ccccc2s1)N1c2ccccc2Sc2ccc(Cl)cc21 9.1%, O=c1oc2ccccc2n1CSc1nc2ccccc2s1 46.4%, CCOc1ccc(C(CCc2ccccc2)NC(=O)c2ccccc2OC)cc1OCC (stereo not drawn) -15.5%, CS(=O)(=O)N1CCN(c2nc3ccccc3s2)CC1 2.4%, COc1ccc(NC(=O)/C(C#N)=C/c2ccc(Br)o2)cc1 -0.4%, COc1cc(/C=C(\C#N)C(=O)Nc2ccc(SC(F)F)cc2)cc(OC)c1OC -62%, CCc1ccc(/C(C)=N\Nc2ccc([N+](=O)[O-])cc2)cc1 26.2%, C/C(=N\Nc1nc(N)cc(Cl)n1)c1cccc([N+](=O)[O-])c1 -13.2%, COCCNC(=O)C(c1cccc(OC)c1)N(C(=O)Cn1nnc2ccccc21)c1cccnc1 (stereo not drawn) -24%, CCOc1ccccc1C(=O)Nc1ccc(S(=O)(=O)N2CCOCC2)cc1 -60.6%, O/N=C/c1cc(Cl)ccc1OCc1ccccc1Cl 0%, CCOc1ccc(Cl)cc1/C=N/O 10.1%, COc1cccc(C(=O)NCCC2=CCCCC2)c1 8.1%, COc1cc(/C=N/NC(N)=S)ccc1OCC(=O)Nc1ccc(C)c(C)c1 4.4%, CN1c2ccccc2C(C)(C)C12C=Cc1cc(O)ccc1O2 (stereo not drawn) 27.8%, CN1c2ccccc2C(C)(C)C12C=Nc1c(ccc3ccccc13)O2 (stereo not drawn) 0.3%, CC1=NN(C(=O)Cc2ccc([N+](=O)[O-])cc2)C(O)(c2ccccc2)C1 (stereo not drawn) -32.3%, CCOc1ccc(-c2nnc3sc(COc4ccc(C)cc4)nn23)cc1 -25.7%, CCOc1ccc(-c2nnc3sc(COc4ccccc4)nn23)cc1 8.3%, CCN(CC)S(=O)(=O)c1cc([N+](=O)[O-])ccc1NNC(=O)Nc1ccc(Cl)c(Cl)c1 -23.2%, Cc1cc(-c2nnc(SCC(=O)N3C(C)CCCC3C)o2)no1 (stereo not drawn) 0.5%, CCOC(=O)C1=C(O)/C(=C\c2ccc(OC)c(OC)c2)N=C1C -24.6%, CCOC(=O)C1=C(O)/C(=C/c2cc(OC)c(OC)c(OC)c2)N=C1C -30.7%, Cc1nn(-c2ccccc2)c(C)c1CCC(=O)O -21.2%, Cc1cc2cc(CN(CCCO)S(=O)(=O)c3cccc4nsnc34)c(=O)[nH]c2cc1C -57.9%
